Drawing on PubChem BioAssay (Tox21), this text covers Potency and max response for 10 molecules.

Test [1] is described as follows: qHTS RealTime-Glo MT Cell Viability Assay in HepG2 cells - 40 hour (AID 1224870). Note: nearly all actives have a fitted effect of over 50% in size. Note: potency is the fitted concentration of half-maximal effect. In short, it runs like this:
(§1)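 Real-time viability: cells seeded at 600 per well together with NanoLuc and cell-permeant prosubstrate, compounds added after 5 h incubation. Luminescence tracked at 0, 8, 16, 24, 32 and 40 h of exposure.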
(In general: Quantitative high-throughput screening tests each substance at several concentrations.)

The nature of test [2]: A CellTox Green Cytotoxicity Assay to monitor cytotoxicity in HEK293 cells - 40 hour (AID 1224871). Note: nearly all actives have a fitted effect of over 45% in size. Note: potency is the fitted concentration of half-maximal effect. Put shortly:
(§2)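 Fluorescence from a DNA-binding dye excluded by viable cells was measured repeatedly in the same HEK293 wells (600 cells/well) during continuous compound exposure at 37 C. Each assay gives one read point: 0, 8, 16, 24, 32 or 40 h.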

Test [3] in a line: qHTS RealTime-Glo MT Cell Viability Assay in HEK293 cells - 16 hour (AID 1224872). Note: nearly all actives have a fitted effect of over 50% in size. Note: potency is the fitted concentration of half-maximal effect. In short, it runs like this: (§3)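 Quantitative high-throughput screen of the Tox21 10K library in HEK293: cells and RealTime-Glo reagents plated together, compound added at 5 h, luminescence monitored through 40 h at 37 C.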
Test [4] in a line: qHTS RealTime-Glo MT Cell Viability Assay in HepG2 cells - 8 hour (AID 1224873). Note: nearly all actives have a fitted effect of over 55% in size. In short, it runs like this: as §1
The nature of test [5]: qHTS RealTime-Glo MT Cell Viability Assay in HEK293 cells - 40 hour (AID 1224874). Note: nearly all actives have a fitted effect of over 50% in size. Note: potency is the fitted concentration of half-maximal effect. The following applies: RealTime-Glo luminescence; max response: stronger effect = lower value. In short, it runs like this:
(§4)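 Luminescence, which tracks viable cell number through reduction of the prosubstrate to a NanoLuc substrate, was read over continuous 37 C culture. Cells (600/well) were premixed with reagent and rested 5 h before 23 nL of compound in DMSO was pinned.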

A short description of test [6]: A CellTox Green Cytotoxicity Assay to monitor cytotoxicity in HEK293 cells - 24 hour (AID 1224875). Note: series mostly up to about 77 µM; nearly all actives have a fitted effect of over 45% in size. In short, it runs like this: as §2
Test [7] can be described thus: A CellTox Green Cytotoxicity Assay to monitor cytotoxicity in HepG2 cells - 16 hour (AID 1224876). Note: nearly all actives have a fitted effect of over 45% in size. In short, it runs like this: (§5)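 Real-time cytotoxicity: fluorescence of a cell-impermeant cyanine dye binding DNA of dead HepG2 cells, measured repeatedly (0–40 h) during compound exposure at 37 C. Cells seeded 600/well with reagent, dosed after 5 h.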
A short description of test [8]: A CellTox Green Cytotoxicity Assay to monitor cytotoxicity in HepG2 cells - 24 hour (AID 1224878). Note: nearly all actives have a fitted effect of over 45% in size. In short, it runs like this: as §5
Test [9] can be described thus: A CellTox Green Cytotoxicity Assay to monitor cytotoxicity in HepG2 cells - 40 hour (AID 1224879). Note: nearly all actives have a fitted effect of over 40% in size. Put shortly:
as §5

Test [10] is described as follows: qHTS RealTime-Glo MT Cell Viability Assay in HEK293 cells - 0 hour (AID 1224880). Put shortly:
as §4

Test [11] is described as follows: A CellTox Green Cytotoxicity Assay to monitor cytotoxicity in HEK293 cells - 32 hour (AID 1224881). Note: nearly all actives have a fitted effect of over 40% in size. Put shortly: as §2
Test [12] in a line: A CellTox Green Cytotoxicity Assay to monitor cytotoxicity in HepG2 cells - 0 hour (AID 1224882). Note: nearly all actives have a fitted effect of over 35% in size. In short, it runs like this:
as §5

Test [13] in a line: A CellTox Green Cytotoxicity Assay to monitor cytotoxicity in HEK293 cells - 8 hour (AID 1224884). Note: nearly all actives have a fitted effect of over 35% in size. Put shortly:
as §2

The nature of test [14]: qHTS RealTime-Glo MT Cell Viability Assay in HepG2 cells - 16 hour (AID 1224885). Note: nearly all actives have a fitted effect of over 50% in size. In short, it runs like this:
(§6)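 Compound treatment began 5 h after plating HepG2 cells (600/well) with NanoLuc luciferase and prosubstrate. Plates stayed at 37 C for 40 h; luminescence was captured at six time points, 0 h through 40 h.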

A short description of test [15]: qHTS RealTime-Glo MT Cell Viability Assay in HEK293 cells - 24 hour (AID 1224886). Note: nearly all actives have a fitted effect of over 50% in size. Note: potency is the fitted concentration of half-maximal effect. In short, it runs like this:
as §3

Test [16] is described as follows: qHTS RealTime-Glo MT Cell Viability Assay in HEK293 cells - 8 hour (AID 1224887). In short, it runs like this: as §4
A short description of test [17]: A CellTox Green Cytotoxicity Assay to monitor cytotoxicity in HEK293 cells - 16 hour (AID 1224888). Note: nearly all actives have a fitted effect of over 35% in size. Put shortly: as §2
A short description of test [18]: qHTS RealTime-Glo MT Cell Viability Assay in HepG2 cells - 0 hour (AID 1224889). Note: nearly all actives have a fitted effect of over 50% in size. Put shortly: as §6
Test [19] in a line: qHTS RealTime-Glo MT Cell Viability Assay in HepG2 cells - 32 hour (AID 1224877). Note: nearly all actives have a fitted effect of over 55% in size. In short, it runs like this: as §6
The nature of test [20]: A CellTox Green Cytotoxicity Assay to monitor cytotoxicity in HepG2 cells - 32 hour (AID 1224883). Note: nearly all actives have a fitted effect of over 50% in size. In short, it runs like this: as §5

Unmarked numbers belong to inactive results. Records with an inconclusive call do not appear. Calls of active or inactive are those of the source. Calls come from the whole dose curve; as a rule, active = well fitted curve in the direction sought with a large enough effect in the repeat runs; inconclusive = weak or mixed curves; inactive = no such curve, though single readings can be large; an effect the other way counts as inactive or inconclusive.
% is set by controls: 0 for no effect and ±100 for the full control effect.

For the molecule `C[C@@H]1CC[C@H]2[C@@H](C)C(=O)O[C@@H]3O[C@@]4(C)CC[C@@H]1[C@]32OO4`, the Potency result in test [1], in test [2], in test [3], in test [4], in [6] and in test [7] was “inactive” each time. Also, the Potency entry in test [8], in test [9], in test [10], in [11], in test [12] and in test [13] was “inactive” in each case. For the same molecule, the Potency result in test [14], in [15], in [16], in test [17] and in test [18] was “inactive” each time. Further, in test [5], the max response was -5.45%.
In the case of `O=C(O)CC(Cl)C(=O)O` (configuration not stated), the Potency result in test [1], in [2], in [3], in test [4], in test [6] and in test [19] was “inactive” throughout. Moreover, the Potency entry in test [10], in test [11], in test [12], in test [13], in test [14] and in [15] was “inactive” throughout. Further, the Potency entry in test [16] and in test [17] was “inactive” each time. Besides, the max response in [5] is 0.924%.
Take `CC(=O)[C@H]1CC[C@H]2[C@@H]3CC[C@H]4C[C@](C)(O)CC[C@]4(C)[C@H]3CC[C@]12C`: the Potency result in test [1], in [2], in test [3], in test [4], in [6] and in test [7] was “inactive” each time. Moreover, the Potency entry in test [8], in test [9], in test [10], in test [11], in [12] and in test [13] was “inactive” throughout. The Potency result in [14], in test [15], in test [16], in test [17] and in [18] was “inactive” throughout. For the same molecule, the max response in test [5] was -9.18%.
As for `Brc1ccccc1`, the Potency result in test [1], in test [2], in test [3], in test [4], in test [6] and in test [7] was “inactive” in each case. In addition, the Potency entry in [8], in test [9], in test [10], in [11], in [12] and in test [20] was “inactive” in each case. The Potency result in test [13], in test [14], in [15], in test [16], in test [17] and in [18] was “inactive” in each case. The max response in test [5] was -2.8%.
With `CCCC(=O)Cl`, the Potency result in test [1], in test [2], in test [3], in [4], in test [6] and in [7] was “inactive” in each case. For the same molecule, the Potency entry in test [8], in test [9], in test [10], in [11], in test [12] and in test [20] was “inactive” in each case. Moreover, the Potency entry in test [13], in test [14], in [15], in test [16] and in test [18] was “inactive” in each case. The max response in test [5] is 17%.
As to `CCCCCCC#N`, the Potency entry in test [1], in [2], in [3], in test [4], in [6] and in test [7] was “inactive” in each case. Besides, the Potency entry in test [8], in [9], in test [10], in test [11], in [12] and in test [15] was “inactive” each time. Moreover, the Potency entry in test [16] and in test [17] was “inactive” each time. In addition, the max response in [5] was 1.28%.
For the molecule `CCCCN(N=O)C(=N)N[N+](=O)[O-]`, the Potency entry in test [1], in [2], in test [3], in test [4], in test [6] and in [7] was “inactive” throughout. Further, the Potency entry in [8], in test [9], in [10], in test [11], in test [12] and in test [14] was “inactive” each time. For the same molecule, the Potency result in test [15], in [16] and in test [17] was “inactive” in each case.
With `OC(c1ccc(Cl)cc1)(c1ccc(Cl)cc1)c1cccnc1`, the Potency result in test [1], in test [2], in test [6], in test [7], in [8] and in test [9] was “inactive” each time. The Potency result in test [10], in test [11], in [12], in test [13], in test [17] and in test [18] was “inactive” each time. For the same molecule, the Potency in test [3], in [5] and in [15] was 38.9 µM (active) each time.
With `C/C(=C\c1ccccc1)[N+](=O)[O-]`, the results for the Potency in test [1], in [2] and in [5] were 21.9 µM (active), 9.77 µM (active) and 11 µM (active), respectively. The Potency result in test [4], in [6], in test [7], in test [10], in test [12] and in [13] was “inactive” in each case. In addition, the Potency entry in test [17] and in [18] was “inactive” throughout.
As to `COC(N)=O`, the Potency entry in test [1], in test [2], in test [3], in [4], in [6] and in [7] was “inactive” in each case. Also, the Potency entry in test [19], in test [8], in [9], in test [10], in [11] and in [12] was “inactive” in each case. Besides, the Potency result in [20], in test [14], in test [15], in test [16], in [17] and in [18] was “inactive” throughout.
